Results filed as inconclusive are left out. Where a call stands in place of a potency, no number is given. The source made the active and inactive calls. Calls come from the whole dose curve; as a rule, active = well fitted curve in the direction sought with a large enough effect; inconclusive = small, poorly fitted or top-dose-only effect, or another doubt; inactive = no such curve, though single readings can be large or run the other way.

Sequence of Pyruvate kinase PKLR (Homo sapiens) (P30613 whole entry, looked up): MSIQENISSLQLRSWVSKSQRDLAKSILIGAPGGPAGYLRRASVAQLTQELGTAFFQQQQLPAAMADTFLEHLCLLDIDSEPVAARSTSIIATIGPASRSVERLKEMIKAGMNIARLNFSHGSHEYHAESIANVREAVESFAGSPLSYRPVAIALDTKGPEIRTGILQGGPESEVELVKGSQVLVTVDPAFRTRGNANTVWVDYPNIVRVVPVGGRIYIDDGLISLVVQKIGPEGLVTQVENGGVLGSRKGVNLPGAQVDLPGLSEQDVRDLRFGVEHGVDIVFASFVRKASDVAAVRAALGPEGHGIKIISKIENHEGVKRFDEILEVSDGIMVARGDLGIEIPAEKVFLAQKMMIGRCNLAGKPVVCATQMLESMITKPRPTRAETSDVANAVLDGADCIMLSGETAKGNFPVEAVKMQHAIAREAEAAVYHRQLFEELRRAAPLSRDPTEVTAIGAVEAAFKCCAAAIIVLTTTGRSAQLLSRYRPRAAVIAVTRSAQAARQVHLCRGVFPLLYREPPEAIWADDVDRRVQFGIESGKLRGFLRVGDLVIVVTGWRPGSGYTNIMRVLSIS

The target in this assay is Pyruvate kinase PKLR (Homo sapiens) (UniProt P30613). The assay is described as follows: Confirmation Concentration-Response Assay for Activators of Human Reticulocyte Pyruvate Kinase. The note with it: purified hPK-R, Kinase-Glo ATP luminescence, 1 h; series mostly up to 57.5 µM. An excerpt:
Confirmatory assay NIH Chemical Genomics Center [NCGC] Wael M. Rabeh, Lyudmila Nedyalkova and Hee-Wan Park [Structural Genomics Consortium, 100 College St. Toronto, Ontario, Canada] NCGC Assay Overview: Human pyruvate kinase reticulocyte (hPK-R) enzyme was supplied as a highly purified (>95% pure) preparation from Structural Genomics Consortium in Toronto (Ontario, Canada) and assayed for its ability to generate ATP from ADP using phosphoenolpyruvate (PEP) as a substrate. ATP generation was detected in a coupled reaction by luciferase-mediated luminescence, an ATP-dependent process. Pyruvate kinase substrates, PEP and ADP, were present in the assay at Km and approximately 10-fold below Km respectively. The enzyme was assayed at an intermediate level of activity to screen for both inhibitors and activators.
NCGC Assay Protocol Summary for R-isoform Three uL of substrate mix (at r.t.) in assay buffer (50 mM Imidazole pH7.2, 50 mM KCl, 7 mM MgCl2, 0.01% Tween 20, 0.05% BSA) was dispensed into white solid bottom 1,536 well microtiter plates so that the final concentrations of substrates in the assay were 0.1 mM ADP and 0.5 mM PEP. 23 nL of compound were delivered by a pin tool and 1 uL of enzyme mix (final concentration of 0.1 nM) in assay buffer (4 degree Celsius) was added. Plates were incubated at room temperature for 1 hour. Two uL of detection mix (Kinase-Glo, Promega; at 4 degree Celsius protected from light) was added and luminescence read by a ViewLux (Perkin Elmer) at 1 second exposure/plate. Data were normalized to the uninhibited (row 31). Additionally, a no enzyme and 5-fold enzyme control was dispensed in row 32, split equally between the two conditions.
A general note: In Kinase-Glo more light means more ATP remaining.
For the compound `O=S(=O)(c1ccc(F)cc1)N1CCN(S(=O)(=O)c2ccc3c(c2)OCCO3)CC1`, the Potency result was “inactive”.

In the case of `Cc1cc2c(s1)c1cnn(Cc3ccccc3F)c(=O)c1n2C(C)C`, the Potency result was “inactive”.

In the case of `CCCc1cc(F)c(S(=O)(=O)N2CCN(S(=O)(=O)c3ccc4c(c3)OCCO4)CC2)cc1F`, the Potency entry was “inactive”.

On to `Cc1cc2c(s1)c1cnn(-c3ccccc3)c(=O)c1n2C`, for which the Potency entry was “inactive”.

As to `COc1ccc(Cn2ncc3c4sc(C)cc4n(C)c3c2=O)cc1`, the Potency result is “inactive”.

As to `COc1ccc(S(=O)(=O)N2CCN(S(=O)(=O)c3ccc(OC)cc3)CC2)cc1`, the Potency entry is “inactive”.

Turning to `CCc1cc2c(s1)c1cnn(Cc3ccccc3F)c(=O)c1n2C`, the Potency result is “inactive”.

Regarding `Cc1cc2[nH]c3c(=O)n(Cc4ccccc4F)ncc3c2s1`, the Potency result is “inactive”.

Consider `CC(=O)c1cc2c(s1)c1cnn(Cc3ccccc3F)c(=O)c1n2C`, for which the Potency result is “inactive”.

`CSc1cc2c(s1)c1cnn(Cc3ccccc3F)c(=O)c1n2C`: the Potency result is “inactive”.

Take `Cn1c2cc(B(O)O)sc2c2cnn(Cc3ccccc3F)c(=O)c21`: the Potency entry is “inactive”.

`O=S(=O)(c1ccc2c(c1)OCO2)N1CCN(S(=O)(=O)c2c(F)cccc2F)CC1`: the Potency entry is “inactive”.

For `Cc1cc2c(s1)c1cnn(Cc3ccc(C(C)C)cc3)c(=O)c1n2C`, the Potency entry is “inactive”.

Regarding `COc1ccc(S(=O)(=O)N2CCN(S(=O)(=O)c3c(F)cccc3F)CC2)cc1`, the Potency entry is “inactive”.

Regarding `Cc1cc2c(s1)c1cnn(Cc3ccc(C(F)(F)F)cc3F)c(=O)c1n2C`, the Potency entry is “inactive”.

For the compound `N#Cc1ccc(S(=O)(=O)N2CCN(S(=O)(=O)c3ccc4c(c3)OCCO4)CC2)cc1`, the Potency result was “inactive”.

In the case of `O=S(=O)(c1ccc2c(c1)OCCO2)N1CCN(S(=O)(=O)c2ccc3c(c2)OCCO3)CC1`, the Potency result is “inactive”.

For `Cc1ccc(Cn2ncc3c4sc(C)cc4n(C)c3c2=O)cc1`, the Potency entry is “inactive”.

For the compound `Cn1c2cc([N+](=O)[O-])sc2c2cnn(Cc3ccccc3F)c(=O)c21`, the Potency entry was “inactive”.

`Cc1cc2c(s1)c1c(C)nn(Cc3ccccc3F)c(=O)c1n2C`: the Potency result is “inactive”.

For the compound `Cc1cc2c(s1)c1cnn(Cc3cc(C(F)(F)F)cc(Cl)c3F)c(=O)c1n2C`, the Potency entry was “inactive”.

As to `CC1(C)CCc2cc(S(=O)(=O)N3CCN(S(=O)(=O)c4c(F)cccc4F)CC3)ccc2O1`, the Potency result was “inactive”.

Regarding `Cc1cc2c(s1)c1cnn(Cc3ccc(C)c(F)c3F)c(=O)c1n2C`, the Potency entry was “inactive”.

Values taken from PubChem BioAssay AID1782 (National Center for Advancing Translational Sciences (NCATS), 2009).
